High-throughput results (PubChem BioAssay)
LASV entry inh – blocks Lassa virus binding to or entry into cells. Lassa virus pseudotype entry inhibition, cell reporter. Potency, µM (series often up to 37.9 µM), inactives show at the highest dose activity change, negative = inhibition, most hits filed as inhibitors. 300,000 compounds, 1.2% hits; calls by dose curve; tested in HEK293 cells; note: potency is the fitted concentration of half-maximal effect; % is set by controls: 0 for no effect and ±100 for the full control effect; nearly all actives have a fitted effect of over 50% in size
Marburg entry inh – Marburg virus entry inhibition | 300,000 compounds, 1.8% hits | Potency, µM (top dose mostly 37.8 µM), for inactives: at the top dose activity change, negative = inhibition, hits mostly inhibitors | Marburg virus pseudotyped entry inhibition, cell reporter; calls by dose curve; tested in HEK293 cells; note: potency is the fitted concentration of half-maximal effect; % is set by controls: 0 for no effect and ±100 for the full control effect
Shiga toxin inh – Shiga toxin inhibition; inhibition, % at 38.7 µM; AID 2315; 290,000 compounds, 9.2% hits; Vero cells, Shiga toxin protein synthesis inhibition reporter; in the data active = inhibition mostly above about 28%, no sharp cut-off; inactive = mostly below about 43%; note: 0% is about no effect
Cycloheximide cs – counter-screen for Shiga toxin inhibitors: cycloheximide protein synthesis inhibition; cell reporter, cycloheximide protein synthesis inhibition counterscreen; max response, %; 300,000 compounds, 12% hits; in the data active = max response mostly above about 13%, no sharp cut-off; inactive = mostly below about 14%; note: read at 38.3 µM for the half of the compounds with a filed dose; 0% is about no effect
* hit, by the source's call; ? = inconclusive; · = not tested or not shown; [ ] = dose if it differs, or a comment. An excerpt weighted towards active compounds, which were near 12% of everything screened.

SMILES	LASV entry inh	Marburg entry inh	Shiga toxin inh	Cycloheximide cs
COCCCNC(=S)NNC(=S)Nc1ccc(F)cc1F	3%	21%	54*	44*
CCc1nnc(NC(=O)CSc2ccc(-c3nc4ccccc4[nH]3)cn2)s1	?	25%	83*	26*
Cc1cc(C)n(CCNC(=O)c2cc(COc3ccc(F)cc3Cl)on2)n1	-16%	-24%[46.1 µM]	3	4
COc1ccc(NC(=O)Nc2cc(C)ccc2F)cc1	3%	?	34	26*
O=C(c1cc(=O)[nH]c2ccccc12)N1CCc2ccccc2C1	2%	4%	-13	0
COc1ccc(NC(=O)N2CCCC(c3nc(-c4ccc(C(C)C)cc4)no3)C2)cc1 (configuration not stated)	2%	-26%	21	32*
Clc1ccc(-c2csc(Nc3ccccc3)[n+]2Cc2ccco2)c(Cl)c1	4%	?	110*	48*
CCCC(=O)NC(=S)Nc1ccc(C(C)=O)cc1	?	-1%	57*	55*
O=C(NCc1ccccc1)/C(=N\O)c1ccccc1	?	26%[46.1 µM]	54*	21*
CC(C)Cc1c(O)nc(SCCN2CCOCC2)[nH]c1=O	14%	-26%	-7	-2
C/C(=N\NC(=O)c1ccc(F)cc1)c1ccc(NC(=O)Cc2ccccc2)cc1	?	-18%	90*	41*
CN(Cc1nc2ccccc2n1C)S(C)(=O)=O	-1%	2%	14	4
COc1ccc(C2=NC(c3ccccc3)CO2)cc1 (configuration not stated)	?	?	96*	56*
CCN(CC)c1ccc(/C=N/NC(=S)NCc2ccc(OC)cc2)cc1	3.7µM*	?	-14	1
Cc1ccc(C)c(NC(=S)NC(=O)c2cncc(Br)c2)c1	3%	?	·	·
NNC(=O)COc1ccc2oc3c(c2c1)CCCC3	8%	5%[46.1 µM]	-3	1
CC(=O)c1ccc(NC(=O)CCc2nnc3ccc(N4CCCC4)nn23)cc1	·	·	50*	31*
Cc1nn2cc(-c3cccc(Cl)c3)cnc2c1Br	9%	?	56*	14
CC(C)COc1ccc(C(=O)Nc2sc3c(c2C(=O)O)CC(C)(C)OC3)cc1	?	1.3µM*	19	5
Cc1ccc(C)n1-c1ccc(-c2nnco2)cc1	·	1%	-4	6
CN(CC(=O)Nc1ccccc1Cl)C(=O)COC(=O)Cc1ccc(F)cc1	5%	13%	7	-2
Cc1csc(Cn2c(CN(C)C)nc3ccccc3c2=O)n1	4%	8%	-12	-2
COc1cc(C#N)ccc1OCC(=O)NCc1cccs1	10%	?	53	15*
CCn1c(O)c(/C=N/NC(=O)c2ccccc2)c(=O)n(CC)c1=S	?	?	52*	47*
O=C(NCc1ccccn1)/C(=N/O)c1ccccc1	25%	?	31*	36*
SMILES	LASV entry inh	Marburg entry inh	Shiga toxin inh	Cycloheximide cs
COC1=C/C(=C/c2c(O)c(C#N)c3ccccn23)C=CC1=O	·	·	73*	56*
C/C(=N\NC(=O)c1ccc(NS(=O)(=O)c2cccs2)cc1)c1ccc2c(c1)OCO2	3%	2%[46.1 µM]	-6	7
CCCc1ccc(Oc2cc(C)nc(N3CCOCC3)n2)cc1	?	-19%	23	9
Cc1n[nH]c(=S)n(/N=C/c2cccs2)c1=O	?	13%[46.1 µM]	-15	1
CCOc1ccc(NC(=O)CN(C)C(=O)c2cn(-c3ccc(C)cc3)nc2-c2cccc(OC)c2)cc1OCC	-29%	11µM*	·	·
COc1cc(NC(=O)C2=C(N3CCOCC3)/C(=C\c3ccc(N(C)C)cc3)CCC2)cc(OC)c1OC	?	?	77*	46*
CC(=O)N1CCN(c2ccc(NC(=O)C(C)Oc3ccc(Cl)cc3Cl)cc2)CC1 (configuration not stated)	-15%	?	-10	4
Cc1ccc(Nc2nc(N)nc(CSc3ncccn3)n2)cc1	-18%	?	68*	29*
COc1ccccc1CCCNC(=O)C1CCC(=O)N(CCc2cccc(F)c2)C1 (configuration not stated)	1%	24%	16	10
Cc1c(C(=O)NCCC2=CCCCC2)cccc1[N+](=O)[O-]	9%	20%	94*	35*
C/C(=N\N=C(N)N)c1cccc([N+](=O)[O-])c1	18%	-30%	-2	-5
S=C(NCc1ccccc1)Nc1cccc2ccccc12	?	7%[46.1 µM]	30	13
C(=N\c1nc2ccccc2[nH]1)/c1cccs1	35%[14.3 µM]	13%	27	4
COC(=O)CC1C(=O)NCCN1Cc1cn(-c2ccc(C)cc2)nc1-c1cccc(C)c1 (configuration not stated)	-15%[46.1 µM]	0%[46.1 µM]	46*	20*
CC(CCc1ccccc1)NC(=O)CNC(=S)N(Cc1cccs1)C1CCCC1 (configuration not stated)	?	?	24	-3
Cc1nc2sc(-c3ccccc3)cc2c(=O)[nH]1	?	?	40	19*
O=C(Nc1ccccc1F)c1ccc(CSc2ccccc2)o1	-18%	10%	63*	54*
